Drawing on PubChem BioAssay (EPA / NIEHS), this text covers AC50 and outcome for 22 compounds.

“And” between values parts separate entries of the source, which are not always exact repeats. Equal entries are not always repeated. The source made the active and inactive calls. The calls were made as follows: active = hit-call score of the fitted dose curve at least 0.9, where 1 is the maximum; inactive = score below 0.9.

This assay can be described thus: CEETOX_H295R_OHPROG: CeeTox H295R High-throughput Steroidogenesis Assay for OH-Progesterone (OHPROG) (AID 2283435). Conditions: actives raise or lower the signal. The protocol:
CEETOX_H295R is a cell-based, multiplexed-readout assay that uses H295R, a human adrenal gland cell line, with measurements taken at 48 hours after chemical dosing in a 96-well plate.CEETOX_H295R_OHPROG is one of 23 assay component(s) measured or calculated from the CEETOX_H295R assay. It is designed to make measurements of hormone induction, a form of inducible reporter, as detected with absorbance signals by HPLC-MS-MS technology.Data from the assay component CEETOX_H295R_OHPROG was analyzed into 1 assay endpoint. This assay endpoint, CEETOX_H295R_OHPROG, was analyzed with bidirectional fitting relative to DMSO as the negative control and baseline of activity. Using a type of inducible reporter, gain or loss-of-signal activity using HPLC-MS-MS was used to understand synthesis of 17alpha-hydroxyprogesterone in H295R cell line at 48hr of chemical exposure. To generalize the intended target to other relatable targets, this assay endpoint is annotated to the steroid hormone intended target family, where the subfamily is progestagens.
Cell culture and media preparation procedures were conducted in accordance with OECD Test No. 456 guidelines, with minor modifications. H295R cells (ATCC CRL-2128) were expanded for 5 passages and frozen in batches in liquid nitrogen. Prior to the steroidogenesis assay, H295R cells were thawed and passed at least 4 times. The maximum passage was 10. Cells were maintained in a 1:1 mixture of DMEM/F12 supplemented with 5ml/L ITS+ Premix (BD Bioscience) and 12.5 ml/L Nu-Serum (BD Bioscience). After seeding cells into 96-well plates at 50-60% confluency, cells were allowed to adhere overnight. Prior to chemical testing, culture medium was replaced with 175 uL medium containing 10 uM forskolin to stimulate steroidogenesis for 48 hours. Following prestimulation, forskolin medium was replaced with medium containing test chemical solubilized in DMSO (ensuring a final concentration of 0.1% DMSO). Test chemicals were incubated for 48 hours, then the medium was removed and split into 2 vials containing approximately 75uL each, and stored at -80 C prior to hormone analysis. For steroid quantification, media samples were shipped to OpAns, LLC (Durham, NC) on dry ice, and samples were thawed to room temperature prior to liquid-liquid extraction. Steroid hormones were extracted from media samples using methyl tertbutyl ether (MTBE). An extra derivatization with dansyl chloride was included for estrogen (estrone and estradiol) detection only. Steroid hormones were separated by HPLC, eluted using a reverse phase C18 gradient with electrospray positive ionization, followed by quantification by tandem mass spectrometry (MS/MS). Data were acquired on a MassHunter Workstation Acquisition version B03.01 (Agilent Technologies, Inc.) and processed using MassHunter Quantitative Analysis for QQQ. Accuracy was determined for each hormone analyte from 3 standards to determine upper and lower limits of quantification (ULOQ and LLOQ, respectively) using a 7-point standard curve. Precision and accuracy of the extraction and quantification methods were calculated as the percent relative standard deviation (%RSD) of the spiked standards and percent spiked standard recovered, respectively. […] Test medium was removed following chemical exposure, and cell viability was evaluated in the same wells by MTT. MTT procedures were as follows: after removal of test medium, 500 uL of 0.5 mg/ml of 3-[4,5-dimethylthiazol-2-y]2,5-diphenyltetrazoliumbromide solution was added to the cells. Following a 4-hour incubation at 37 C and 5% CO2 to allow formazan-crystal formation, the MTT solution was removed and blue formazan salt crystals were solubilized using 500uL anhydrous isopropanol with shaking for 20 minutes. Absorbance was read at 570 and 650nm using a Packard Fusion microplate reader. Background correction of absorbance units was used to determine percent change relative to controls. […]
On to `CCC(=O)O[C@H]1CC[C@H]2[C@@H]3CCC4=CC(=O)CC[C@]4(C)[C@H]3CC[C@]12C`, for which the half-maximal activity concentration (AC50) is 3.14 µM (active). `C[C@]12CCC(=O)C=C1CC[C@@H]1[C@@H]2CC[C@@]2(C)[C@H]1CC[C@]2(C)O`: the concentration at half-maximal activity (AC50) was 0.807 µM (active). Turning to `CCOCCOC(C)=O`, the outcome was inactive.

For `NS(=O)(=O)C(F)(F)C(F)(F)C(F)(F)C(F)(F)C(F)(F)C(F)(F)C(F)(F)C(F)(F)F`, the compound was classed as inactive.

Regarding `CCNc1nc(NC(C)C)nc(SC)n1`, the compound was called inactive. In the case of `Cc1cc(-c2ccc(N)c(C)c2)ccc1N`, the AC50 was 2.96 µM (active) and 10.2 µM (active).

Take `Oc1ccc(Cl)cc1Cl`: the AC50 is 22.2 µM (active). On the same count and under the same terms, then `CC#Cc1cc(C)nc(Nc2ccccc2)n1`, with 34.8 µM (active); and `c1cc2ccc3cccc4ccc(c1)c2c34`, with 27.1 µM (active); and `Cc1cc2c3c(c1)C(c1ccccc1)=N[C@@H](NC(=O)c1ccncc1)C(=O)N3CC2`, with 25.6 µM (active). In the case of `Nc1ccc(-c2ccc(N)cc2)cc1`, the AC50 is 37.4 µM (active). On to `Cc1ccc(O)c(C)c1`, for which the compound was classed as inactive. Take `CCC(C)(CC)c1cc(NC(=O)c2c(OC)cccc2OC)on1`: the result was inactive. Regarding `Clc1ccc(C(c2ccccc2Cl)C(Cl)(Cl)Cl)cc1` (configuration not stated), the outcome was inactive. For `C[C@]12CCC(=O)C=C1CC[C@@H]1[C@@H]2CC[C@]2(C)C(=O)CC[C@@H]12`, the AC50 is 0.535 µM (active). As to `ClC1=C(Cl)[C@]2(Cl)[C@@H]3[C@H]4C[C@H]([C@@H]5O[C@H]45)[C@@H]3[C@@]1(Cl)C2(Cl)Cl`, the AC50 was 13 µM (active). For `Cc1ccccc1CO[C@@H]1C[C@@]2(C(C)C)CC[C@]1(C)O2`, the compound was classed as inactive. As to `CCSC(=O)N(CC)C1CCCCC1`, the result was inactive. As to `O=C(NC(=O)c1c(F)cccc1F)Nc1cc(Cl)c(OC(F)(F)C(F)F)c(Cl)c1`, the call was inactive. As for `N#Cc1ccc(N(CC(N)=O)CC(F)(F)F)cc1C(F)(F)F`, the call was inactive. Still for that read-out and setting: then `Cc1cccc(C)c1N`, with “inactive”. `Cc1cc(O)ccc1Cl`: the concentration at half-maximal activity (AC50) was 21.5 µM (active).

Broadly, the AC50 is the concentration giving half of the maximal activity seen.
